# About 83,000 compounds went through this panel and 20% of them were active in at least one assay; those are over-represented in the sample as a whole.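 96-well plates, one dose, 48 hours. Percent growth reported; active if below 10.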 Values without a mark were called inactive. Activity calls are given as the source filed them.
# Test system: NCI-H522 lung
# Assay: NCI-60 one-dose screen, 48 h (100 = growth as untreated, 0 = no growth, -100 = all killed)
# Settings: 10 µM
row,SMILES,growth
1,Clc1cccc(Cl)c1Nc1ccc2nnc(-c3ccncc3)n2n1,-74.4% (active)
2,COc1ncnc2c1ncn2C/C(Br)=C(\Br)CCl,-72.1% (active)
3,O=C1c2ccccc2C(=O)c2c(Nc3ccc(CCO)cc3)ccc(O)c21,71.5%
4,COc1ccccc1CNCCCCCCCCCCCCN1C(=O)c2ccc3c4c(ccc(c24)C1=O)C(=O)N(CCCCCCCCCCCCNCc1ccccc1OC)C3=O,87%
5,CC1SC(c2cccc(Oc3ccccc3)c2)N(CCc2cccs2)C1=O (stereo not given),-50.8% (active)
6,COc1ccc(-c2csc3c2-n2cccc2C3=O)cc1O,-22.5% (active)
7,Fc1ccccc1Nc1ccc2nnc(-c3ccncc3)n2n1,-74.5% (active)
8,COc1ccc(C2SC(C)C(=O)N2CCc2cccs2)cc1OC (stereo not given),66.2%

# Test system: A549/ATCC NSCLC
# Assay: as above
# Settings: 10 µM unless noted
row,SMILES,growth
1,Clc1cccc(Cl)c1Nc1ccc2nnc(-c3ccncc3)n2n1,104%
2,CC(C)(C)[Si](C)(C)OC1[C@@H](CNC(=O)NC(=O)CCl)O[C@@H](n2cnc3c(N)ncnc32)[C@H]1O[Si](C)(C)C(C)(C)C (stereo not given in full),-22.3% (active)
3,CC(=O)Nc1ccc(Sc2ccc([N+](=O)[O-])o2)cc1,65.1%
4,CC(C)(C)[Si](C)(C)OC1[C@@H](COC(=O)NC(=O)CCl)O[C@@H](n2cnc3c(N)ncnc32)[C@H]1O[Si](C)(C)C(C)(C)C (stereo not given in full),62.6%
5,COc1ncnc2c1ncn2C/C(Br)=C(\Br)CCl,9.47% (active)
6,O=C1c2ccccc2C(=O)c2c(Nc3ccc(CCO)cc3)ccc(O)c21,67.5%
7,COc1ccccc1CNCCCCCCCCCCCCN1C(=O)c2ccc3c4c(ccc(c24)C1=O)C(=O)N(CCCCCCCCCCCCNCc1ccccc1OC)C3=O,75.4%
8,O=c1[nH]c(-c2ccccn2)nc2sc3c(c12)CCCCCC3,23.2%
9,CC(C)OC1=C(Cl)C(=O)c2ccccc2C1=O,102%
10,CCCCCn1c(=N)n(CC(O)COc2cccc(C)c2)c2ccccc21 (stereo not given),7.6% (active)
11,CC1SC(c2cccc(Oc3ccccc3)c2)N(CCc2cccs2)C1=O (stereo not given),-9.36% (active)
12,CC(C)(C)[Si](C)(C)OC1[C@@H](COC(N)=O)O[C@@H](n2cnc3c(N)ncnc32)[C@H]1O[Si](C)(C)C(C)(C)C (stereo not given in full),67.8%
13,COc1ccc(-c2csc3c2-n2cccc2C3=O)cc1O,11.9%
14,O=c1[nH]c(-c2ccncc2)nc2sc3c(c12)CCCCCC3,43.7%
15,COc1ccc(-n2c(SCc3cc(OC)c(OC)c(OC)c3)nc3ccc(C)cc3c2=O)c(OC)c1,19%
16,O=C1NC(=O)C(CSc2ccccc2)(c2ccccc2)N1 (stereo not given),92.4%
17,Fc1ccccc1Nc1ccc2nnc(-c3ccncc3)n2n1,103%
18,CC(C)(C)[Si](C)(C)OC1[C@@H](O[Si](C)(C)C(C)(C)C)[C@@H](CNC(=O)NC(=O)C(F)(F)F)O[C@H]1n1cnc2c(NC(=O)Nc3ccccc3)ncnc21 (stereo not given in full),51.4%
19,Cc1ccc(N=c2nc3sc4c(C)ccc(C)c4n3c(N)c2C#N)cc1,100%

row,SMILES,growth
1,COCCOC1=C(Cl)C(=O)c2ccccc2C1=O,21.6%
2,CCOC(=O)C1=C(C)N2C(=NC3=C(CCCC/C3=C\c3ccccc3)C2c2ccccc2)S1 (stereo not given),99.1%
3,CCN1CCN(C(=S)SCC(=O)Nc2nc3ccc(OC)cc3s2)CC1,99.5%
4,Oc1ccccc1/C=N/Nc1nc2ccccc2s1,45%
5,CC(=O)Nc1ccccc1-c1n[nH]c(=O)[nH]c1=O,116%
6,Oc1ccc2ccccc2c1C1NN=C(c2ccccc2)S1 (stereo not given),18%
7,O=c1c2c(=NCCN3CCCC3)cc3c(=O)n(CCCN4CCOCC4)c(=O)c4ccc(c(O)n1CCCN1CCOCC1)c2c4-3,6.22% (active)
8,COc1ccccc1-n1c(SCc2cc(OC)c(OC)c(OC)c2)nc2ccc(Cl)cc2c1=O,31.1%
9,Nc1c(Br)cc(Br)cc1-c1n[nH]c(=O)[nH]c1=O,113%
10,O=C1C(OCCOc2ccccc2)=C(OCCOc2ccccc2)C(=O)c2ccccc21,17.4%
11,O=c1nc(NO)[nH]c(=O)n1Cc1ccccc1,111%
12,COc1ccc(-c2nc3sc(C)nn3c2-c2nc3cc(C)c(C)cc3[nH]2)cc1,96.3%
13,Cc1ccc2nc(NC(=O)CSC(=S)N3CCN(C)CC3)sc2c1,95.3%
14,CC[Si](CC)(CC)OC1[C@@H](O[Si](CC)(CC)CC)[C@@H](CNC(=O)NC)O[C@H]1n1cnc2c(NC(=O)Nc3ccccc3)ncnc21 (stereo not given in full),68.5%
15,COc1ccc(C2SC(C)C(=O)N2CCc2cccs2)cc1OC (stereo not given),80.6%
16,Cc1cc(=O)[nH]n1-c1cc(Cl)ccc1N,105%
17,c1ccc2cc(Cn3c(-c4ccc5ccccc5c4)[n+](Cc4ccc5ccccc5c4)c4ccccc43)ccc2c1,-65.3% (active)
18,COc1cc2nc(SCc3cc(OC)c(OC)c(OC)c3)n(-c3ccccc3OC)c(=O)c2cc1OC,88%
